# The supplement of paper PMC12282887
# ± gives the standard deviation of the averaged measurements.
# Assays:
# Test in all cases: promoter activity interaction Z-score (Lux/OD deviation from empty-vector control); higher = stronger promoter induction by the compound
# [1] = tested on: E. coli BW25113 acrABp lux reporter
# Method in brief: (§1)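 E. coli BW25113 luxCDABE reporter strains grew at 37°C in 40 µl LB Lennox in 384-well plates, with OD600 and luminescence read every 30 min for 12 h. After integration over 0–8 h for wild type or 1–9 h for deletion strains, wells under 10% of the median growth value were removed. Each score is the Z-transformed residual of growth-normalised luminescence fitted against a control.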
# [2] = tested on: E. coli BW25113 micFp lux reporter
# Method in brief: as §1
# [3] = tested on: E. coli BW25113 ompFp lux reporter
# Method in brief: as §1
# [4] = tested on: E. coli BW25113 robp lux reporter
# Method in brief: as §1
# [5] = tested on: E. coli BW25113 soxSp lux reporter
# Method in brief: as §1
# [6] = tested on: E. coli BW25113 tolCp lux reporter
# Method in brief: as §1
# [7] = 18.9 µg/ml, genetic background: wild type
# [8] = 18.9 µg/ml, genetic background: ΔmarA
# [9] = 18.9 µg/ml, genetic background: Δrob
# [10] = 18.9 µg/ml, genetic background: ΔsoxS
# [11] = 37.8 µg/ml, genetic background: wild type
# [12] = 37.8 µg/ml, genetic background: ΔmarA
# [13] = 37.8 µg/ml, genetic background: Δrob
# [14] = 37.8 µg/ml, genetic background: ΔsoxS
# [15] = 75.6 µg/ml, genetic background: wild type
# [16] = 75.6 µg/ml, genetic background: ΔmarA
# [17] = 75.6 µg/ml, genetic background: Δrob
# [18] = 75.6 µg/ml, genetic background: ΔsoxS
# [19] = 151.1 µg/ml, genetic background: wild type
# [20] = 151.1 µg/ml, genetic background: ΔmarA
# [21] = 151.1 µg/ml, genetic background: Δrob
# [22] = 151.1 µg/ml, genetic background: ΔsoxS
structure (smiles),measurement,setting,value
O=c1c(O)c(-c2ccc(O)c(O)c2)oc2cc(O)cc(O)c12 [Quercetin],promoter activity interaction Z-score,[1]; [7],0.0407 ± 0.033
same,promoter activity interaction Z-score,[1]; [8],0.285 ± 0.58
same,promoter activity interaction Z-score,[1]; [9],0.143 ± 0.3
same,promoter activity interaction Z-score,[1]; [10],-0.34 ± 0.38
same,promoter activity interaction Z-score,[1]; [11],-0.233 ± 0.072
same,promoter activity interaction Z-score,[1]; [12],-0.0432 ± 0.69
same,promoter activity interaction Z-score,[1]; [13],0.164 ± 0.29
same,promoter activity interaction Z-score,[1]; [14],-0.184 ± 0.31
same,promoter activity interaction Z-score,[1]; [15],0.12 ± 0.43
same,promoter activity interaction Z-score,[1]; [16],-0.0185 ± 1.1
same,promoter activity interaction Z-score,[1]; [17],0.926 ± 1.1
same,promoter activity interaction Z-score,[1]; [18],-0.604 ± 0.62
same,promoter activity interaction Z-score,[1]; [19],-0.353 ± 0.089
same,promoter activity interaction Z-score,[1]; [20],0.59 ± 0.8
same,promoter activity interaction Z-score,[1]; [21],-0.142 ± 0.23
same,promoter activity interaction Z-score,[1]; [22],-0.9 ± 0.8
same,promoter activity interaction Z-score,[2]; [7],-0.288 ± 0.045
same,promoter activity interaction Z-score,[2]; [8],-0.0462 ± 0.033
same,promoter activity interaction Z-score,[2]; [9],-0.011 ± 0.074
same,promoter activity interaction Z-score,[2]; [10],-0.324 ± 0.11
same,promoter activity interaction Z-score,[2]; [11],-0.188 ± 0.12
same,promoter activity interaction Z-score,[2]; [12],0.0255 ± 0.15
same,promoter activity interaction Z-score,[2]; [13],-0.0437 ± 0.18
same,promoter activity interaction Z-score,[2]; [14],0.101 ± 0.056
same,promoter activity interaction Z-score,[2]; [15],-0.0961 ± 0.062
same,promoter activity interaction Z-score,[2]; [16],0.0844 ± 0.079
same,promoter activity interaction Z-score,[2]; [17],-0.0403 ± 0.11
same,promoter activity interaction Z-score,[2]; [18],-0.101 ± 0.085
same,promoter activity interaction Z-score,[2]; [19],0.0699 ± 0.42
same,promoter activity interaction Z-score,[2]; [20],0.224 ± 0.17
same,promoter activity interaction Z-score,[2]; [21],0.00151 ± 0.41
same,promoter activity interaction Z-score,[2]; [22],-0.0142 ± 0.042
same,promoter activity interaction Z-score,[3]; [7],0.228 ± 0.3
same,promoter activity interaction Z-score,[3]; [8],-0.0494 ± 0.2
same,promoter activity interaction Z-score,[3]; [9],-0.0408 ± 0.12
same,promoter activity interaction Z-score,[3]; [10],-0.358 ± 0.37
same,promoter activity interaction Z-score,[3]; [11],5.13 ± 7
same,promoter activity interaction Z-score,[3]; [12],0.88 ± 1.6
same,promoter activity interaction Z-score,[3]; [13],1.304 ± 0.013
same,promoter activity interaction Z-score,[3]; [14],0.531 ± 0.91
same,promoter activity interaction Z-score,[3]; [15],0.467 ± 1.2
same,promoter activity interaction Z-score,[3]; [16],0.186 ± 0.5
same,promoter activity interaction Z-score,[3]; [17],0.616 ± 1.3
same,promoter activity interaction Z-score,[3]; [18],-0.383 ± 0.54
same,promoter activity interaction Z-score,[3]; [19],0.00251 ± 0.91
same,promoter activity interaction Z-score,[3]; [20],0.373 ± 2.1
same,promoter activity interaction Z-score,[3]; [21],1.79 ± 0.024
same,promoter activity interaction Z-score,[3]; [22],-0.395 ± 0.84
same,promoter activity interaction Z-score,[4]; [7],0.802 ± 0.18
same,promoter activity interaction Z-score,[4]; [8],0.257 ± 0.52
same,promoter activity interaction Z-score,[4]; [9],0.102 ± 0.22
same,promoter activity interaction Z-score,[4]; [10],0.13 ± 0.66
same,promoter activity interaction Z-score,[4]; [11],0.9459 ± 0.004
same,promoter activity interaction Z-score,[4]; [12],0.813 ± 0.4
same,promoter activity interaction Z-score,[4]; [13],0.818 ± 0.073
same,promoter activity interaction Z-score,[4]; [14],1.68 ± 0.85
same,promoter activity interaction Z-score,[4]; [15],0.907 ± 0.8
same,promoter activity interaction Z-score,[4]; [16],0.794 ± 0.53
same,promoter activity interaction Z-score,[4]; [17],0.226 ± 0.59
same,promoter activity interaction Z-score,[4]; [18],-0.114 ± 0.062
same,promoter activity interaction Z-score,[4]; [19],0.549 ± 0.61
same,promoter activity interaction Z-score,[4]; [20],0.417 ± 0.21
same,promoter activity interaction Z-score,[4]; [21],0.359 ± 0.075
same,promoter activity interaction Z-score,[4]; [22],0.712 ± 1.1
same,promoter activity interaction Z-score,[5]; [7],-0.413 ± 0.13
same,promoter activity interaction Z-score,[5]; [8],-0.385 ± 0.18
same,promoter activity interaction Z-score,[5]; [9],-0.267 ± 0.1
same,promoter activity interaction Z-score,[5]; [10],-0.281 ± 0.57
same,promoter activity interaction Z-score,[5]; [11],-0.368 ± 0.13
same,promoter activity interaction Z-score,[5]; [12],-0.526 ± 0.069
same,promoter activity interaction Z-score,[5]; [13],-0.179 ± 0.028
same,promoter activity interaction Z-score,[5]; [14],-0.0207 ± 0.51
same,promoter activity interaction Z-score,[5]; [15],-0.595 ± 0.016
same,promoter activity interaction Z-score,[5]; [16],-0.528 ± 0.057
same,promoter activity interaction Z-score,[5]; [17],-0.375 ± 0.034
same,promoter activity interaction Z-score,[5]; [18],-0.161 ± 0.89
same,promoter activity interaction Z-score,[5]; [19],-0.715 ± 0.13
same,promoter activity interaction Z-score,[5]; [20],-0.513 ± 0.048
same,promoter activity interaction Z-score,[5]; [21],-0.414 ± 0.054
same,promoter activity interaction Z-score,[5]; [22],-0.567 ± 1
same,promoter activity interaction Z-score,[6]; [7],-0.038 ± 0.65
same,promoter activity interaction Z-score,[6]; [8],-0.0776 ± 0.32
same,promoter activity interaction Z-score,[6]; [9],-0.506 ± 0.62
same,promoter activity interaction Z-score,[6]; [10],-0.651 ± 0.26
same,promoter activity interaction Z-score,[6]; [11],0.105 ± 0.049
same,promoter activity interaction Z-score,[6]; [12],0.271 ± 0.14
same,promoter activity interaction Z-score,[6]; [13],0.0838 ± 0.44
same,promoter activity interaction Z-score,[6]; [14],0.0451 ± 1.2
same,promoter activity interaction Z-score,[6]; [15],0.492 ± 0.9
same,promoter activity interaction Z-score,[6]; [16],0.253 ± 0.53
same,promoter activity interaction Z-score,[6]; [17],0.773 ± 0.82
same,promoter activity interaction Z-score,[6]; [18],-0.519 ± 0.18
same,promoter activity interaction Z-score,[6]; [19],0.00965 ± 1
same,promoter activity interaction Z-score,[6]; [20],0.125 ± 0.38
same,promoter activity interaction Z-score,[6]; [21],0.962 ± 1.8
same,promoter activity interaction Z-score,[6]; [22],-0.462 ± 0.4
